Reference: PMC7862700, “An all-to-all approach to the identification of sequence-specific readers for epigenetic DNA modifications on cytosine”

Legend:
Assay in all cases: DAPPL (digital affinity profiling via proximity ligation, sequencing); 10 mM Tris-HCl pH 7.5, 50 mM NaCl, 1 mM DTT, 4% glycerol, room temperature, 30 min; GST-TFs on glutathione beads, 16-mer random dsDNA library, 0.1% formaldehyde crosslink after washing; high values mean tight binding
FLI1 = target: T1, FLI1 (Homo sapiens, UniProt Q01543 1-452); conditions: protein: recombinant; tags: N-terminal GST; dsDNA, one strand shown
T1 sequence: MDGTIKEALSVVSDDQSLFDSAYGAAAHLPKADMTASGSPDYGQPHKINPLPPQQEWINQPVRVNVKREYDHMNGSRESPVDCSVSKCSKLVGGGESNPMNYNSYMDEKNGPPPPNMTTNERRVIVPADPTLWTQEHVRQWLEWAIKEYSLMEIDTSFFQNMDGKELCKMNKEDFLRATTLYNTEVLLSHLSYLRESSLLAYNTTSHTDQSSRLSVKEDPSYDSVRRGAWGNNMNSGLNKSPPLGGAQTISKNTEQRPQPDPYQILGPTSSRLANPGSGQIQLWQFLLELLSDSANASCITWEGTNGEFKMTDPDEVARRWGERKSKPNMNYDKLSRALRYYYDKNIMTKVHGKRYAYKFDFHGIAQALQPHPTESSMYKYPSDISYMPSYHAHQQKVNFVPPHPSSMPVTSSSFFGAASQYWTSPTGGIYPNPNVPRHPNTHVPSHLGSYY
How it was run: (§1)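 Pools of DNA-barcoded human transcription factors, expressed in yeast as GST fusions on glutathione beads and combined with a tag-only sample, were incubated with 200 nmole of a 16-mer random double-stranded DNA library. Incubation took 30 min at room temperature in Tris/NaCl/DTT/glycerol buffer and was followed by washing, 0.1% formaldehyde crosslinking, proximity ligation (BsaI/T4 ligase, 1 h, 37 °C), PCR amplification and sequencing on an Illumina NextSeq500. Binding signal is the ratio of a hexamer's read frequency for a factor to its frequency for the tag-only sample.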

ELK1 = target: T2, ELK1 (Homo sapiens, UniProt P19419 1-428); conditions: protein: recombinant; tags: N-terminal GST; dsDNA, one strand shown
T2 sequence: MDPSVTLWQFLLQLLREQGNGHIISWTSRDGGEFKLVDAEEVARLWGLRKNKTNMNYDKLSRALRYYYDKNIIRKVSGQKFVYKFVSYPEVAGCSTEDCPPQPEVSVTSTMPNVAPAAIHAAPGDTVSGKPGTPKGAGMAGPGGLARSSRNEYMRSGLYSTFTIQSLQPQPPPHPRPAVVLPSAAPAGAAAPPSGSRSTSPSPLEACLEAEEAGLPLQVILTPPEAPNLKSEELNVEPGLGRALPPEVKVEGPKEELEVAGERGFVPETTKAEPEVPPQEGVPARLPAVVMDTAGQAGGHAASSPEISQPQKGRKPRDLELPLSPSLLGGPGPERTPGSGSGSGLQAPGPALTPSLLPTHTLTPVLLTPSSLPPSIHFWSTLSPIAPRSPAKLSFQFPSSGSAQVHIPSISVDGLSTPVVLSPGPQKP
How it was run: as §1

GABPA = target: T3, GABPA (Homo sapiens, UniProt Q06546 1-454); conditions: protein: recombinant; tags: N-terminal GST; dsDNA, one strand shown
T3 sequence: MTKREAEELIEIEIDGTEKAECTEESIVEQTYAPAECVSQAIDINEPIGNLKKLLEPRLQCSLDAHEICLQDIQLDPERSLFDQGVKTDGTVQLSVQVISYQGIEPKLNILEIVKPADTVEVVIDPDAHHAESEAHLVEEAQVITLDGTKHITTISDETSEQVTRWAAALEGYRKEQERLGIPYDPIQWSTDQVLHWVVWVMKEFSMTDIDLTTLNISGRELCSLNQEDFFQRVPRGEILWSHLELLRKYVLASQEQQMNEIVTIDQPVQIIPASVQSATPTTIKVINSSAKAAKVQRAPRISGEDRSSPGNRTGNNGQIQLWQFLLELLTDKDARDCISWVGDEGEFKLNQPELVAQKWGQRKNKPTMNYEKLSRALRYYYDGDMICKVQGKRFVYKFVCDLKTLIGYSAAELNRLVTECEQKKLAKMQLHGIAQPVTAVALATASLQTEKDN
How it was run: as §1

ERG = target: T4, ERG (Homo sapiens, UniProt P11308 1-479); conditions: protein: recombinant; tags: N-terminal GST; dsDNA, one strand shown
T4 sequence: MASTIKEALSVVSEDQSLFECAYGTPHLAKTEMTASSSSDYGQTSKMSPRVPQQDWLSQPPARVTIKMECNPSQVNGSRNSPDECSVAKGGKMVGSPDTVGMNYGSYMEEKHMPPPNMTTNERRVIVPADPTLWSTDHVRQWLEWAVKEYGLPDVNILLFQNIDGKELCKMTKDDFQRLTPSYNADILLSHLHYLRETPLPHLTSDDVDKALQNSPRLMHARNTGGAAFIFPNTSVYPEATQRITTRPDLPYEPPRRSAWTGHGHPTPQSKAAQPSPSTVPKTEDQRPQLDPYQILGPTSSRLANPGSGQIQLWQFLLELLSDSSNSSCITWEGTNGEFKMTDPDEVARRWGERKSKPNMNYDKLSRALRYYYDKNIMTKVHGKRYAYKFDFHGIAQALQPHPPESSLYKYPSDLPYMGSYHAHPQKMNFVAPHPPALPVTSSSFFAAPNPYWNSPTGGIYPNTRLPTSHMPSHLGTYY
How it was run: as §1

ELF1 = ELF1 (Homo sapiens, UniProt P32519 1-619); conditions: protein: recombinant; tags: N-terminal GST; dsDNA, one strand shown
How it was run: as §1

EHF = target: T5, EHF (Homo sapiens, UniProt Q9NZC4 1-300); conditions: protein: recombinant; tags: N-terminal GST; dsDNA, one strand shown
T5 sequence: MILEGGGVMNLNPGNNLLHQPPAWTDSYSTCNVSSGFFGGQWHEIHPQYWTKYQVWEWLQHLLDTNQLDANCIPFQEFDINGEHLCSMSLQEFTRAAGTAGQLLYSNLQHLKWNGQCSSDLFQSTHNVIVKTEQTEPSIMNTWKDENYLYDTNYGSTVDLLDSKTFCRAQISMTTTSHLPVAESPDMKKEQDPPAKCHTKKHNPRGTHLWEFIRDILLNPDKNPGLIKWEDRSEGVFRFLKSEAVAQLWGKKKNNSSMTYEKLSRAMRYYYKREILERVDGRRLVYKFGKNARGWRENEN
How it was run: as §1

SPI1 = SPI1 (Homo sapiens, UniProt P17947 1-270); conditions: protein: recombinant; tags: N-terminal GST; dsDNA, one strand shown
How it was run: as §1

SPIB = SPIB (Homo sapiens, UniProt Q01892 1-262); conditions: protein: recombinant; tags: N-terminal GST; dsDNA, one strand shown
How it was run: as §1

ELK3 = target: T6, ELK3 (Homo sapiens, UniProt P41970 1-407); conditions: protein: recombinant; tags: N-terminal GST; dsDNA, one strand shown
T6 sequence: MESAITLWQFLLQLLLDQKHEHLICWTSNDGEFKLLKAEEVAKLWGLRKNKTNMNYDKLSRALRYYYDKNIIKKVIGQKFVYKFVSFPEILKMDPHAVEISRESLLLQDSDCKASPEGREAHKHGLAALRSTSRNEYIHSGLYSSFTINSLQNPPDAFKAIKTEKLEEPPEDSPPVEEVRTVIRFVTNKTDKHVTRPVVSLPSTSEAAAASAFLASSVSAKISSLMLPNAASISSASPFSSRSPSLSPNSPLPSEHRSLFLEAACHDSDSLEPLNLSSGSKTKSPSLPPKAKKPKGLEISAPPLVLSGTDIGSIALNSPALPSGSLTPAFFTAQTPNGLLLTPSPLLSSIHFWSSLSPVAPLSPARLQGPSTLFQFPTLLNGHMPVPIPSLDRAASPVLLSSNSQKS
How it was run: as §1

FEV = target: T7, FEV (Homo sapiens, UniProt Q99581 1-238); conditions: protein: recombinant; tags: N-terminal GST; dsDNA, one strand shown
T7 sequence: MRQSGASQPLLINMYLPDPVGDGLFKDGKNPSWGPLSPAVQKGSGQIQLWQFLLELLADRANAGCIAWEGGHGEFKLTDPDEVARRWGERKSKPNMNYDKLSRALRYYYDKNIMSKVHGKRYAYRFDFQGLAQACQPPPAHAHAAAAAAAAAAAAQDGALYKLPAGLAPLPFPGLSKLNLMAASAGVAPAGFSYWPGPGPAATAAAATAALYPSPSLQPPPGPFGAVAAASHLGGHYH
How it was run: as §1

ETV5 = ETV5 (Homo sapiens, UniProt P41161 1-510); conditions: protein: recombinant; tags: N-terminal GST; dsDNA, one strand shown
How it was run: as §1

HSF1 = HSF1 (Homo sapiens, UniProt Q00613 1-529); conditions: protein: recombinant; tags: N-terminal GST; chain copies: 3; dsDNA, one strand shown
How it was run: as §1

SPIC = target: T8, SPIC (Homo sapiens, UniProt Q8N5J4 1-248); conditions: protein: recombinant; tags: N-terminal GST; dsDNA, one strand shown
T8 sequence: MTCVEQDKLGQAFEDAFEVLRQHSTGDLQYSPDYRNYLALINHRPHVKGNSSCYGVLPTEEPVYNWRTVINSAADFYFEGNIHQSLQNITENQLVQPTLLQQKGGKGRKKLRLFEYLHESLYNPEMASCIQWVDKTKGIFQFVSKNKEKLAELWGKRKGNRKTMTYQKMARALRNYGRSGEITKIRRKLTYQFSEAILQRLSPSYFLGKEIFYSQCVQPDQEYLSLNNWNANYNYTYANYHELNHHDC
How it was run: as §1

ELF4 = ELF4 (Homo sapiens, UniProt Q99607 1-663); conditions: protein: recombinant; tags: N-terminal GST; dsDNA, one strand shown
How it was run: as §1

ELK4 = target: T9, ELK4 (Homo sapiens, UniProt P28324-2 1-405); conditions: protein: recombinant; tags: N-terminal GST; dsDNA, one strand shown
T9 sequence: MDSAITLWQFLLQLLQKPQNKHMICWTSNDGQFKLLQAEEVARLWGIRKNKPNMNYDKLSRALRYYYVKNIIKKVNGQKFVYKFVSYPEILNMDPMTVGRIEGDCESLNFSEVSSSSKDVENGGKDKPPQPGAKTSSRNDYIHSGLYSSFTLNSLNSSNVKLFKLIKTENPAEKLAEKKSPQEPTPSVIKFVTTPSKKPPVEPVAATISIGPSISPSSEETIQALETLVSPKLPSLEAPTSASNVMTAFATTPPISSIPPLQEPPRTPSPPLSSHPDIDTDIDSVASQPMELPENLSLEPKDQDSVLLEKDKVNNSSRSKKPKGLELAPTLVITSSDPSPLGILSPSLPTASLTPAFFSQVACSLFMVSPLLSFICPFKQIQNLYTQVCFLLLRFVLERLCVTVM
How it was run: as §1

ETV2 = target: T10, ETV2 (Homo sapiens, UniProt O00321 1-342); conditions: protein: recombinant; tags: N-terminal GST; dsDNA, one strand shown
T10 sequence: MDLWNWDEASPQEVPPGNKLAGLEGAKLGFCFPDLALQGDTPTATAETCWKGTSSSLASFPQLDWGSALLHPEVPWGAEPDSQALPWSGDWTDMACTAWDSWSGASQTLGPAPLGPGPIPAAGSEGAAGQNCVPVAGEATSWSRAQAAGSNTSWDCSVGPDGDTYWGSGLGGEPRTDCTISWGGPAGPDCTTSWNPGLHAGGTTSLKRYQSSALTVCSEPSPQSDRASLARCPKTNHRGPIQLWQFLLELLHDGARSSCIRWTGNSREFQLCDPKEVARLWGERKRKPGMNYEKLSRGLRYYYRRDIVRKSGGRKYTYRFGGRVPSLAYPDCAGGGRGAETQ
How it was run: as §1

ELF3 = target: T11, ELF3 (Homo sapiens, UniProt P78545 1-371); conditions: protein: recombinant; tags: N-terminal GST; dsDNA, one strand shown
T11 sequence: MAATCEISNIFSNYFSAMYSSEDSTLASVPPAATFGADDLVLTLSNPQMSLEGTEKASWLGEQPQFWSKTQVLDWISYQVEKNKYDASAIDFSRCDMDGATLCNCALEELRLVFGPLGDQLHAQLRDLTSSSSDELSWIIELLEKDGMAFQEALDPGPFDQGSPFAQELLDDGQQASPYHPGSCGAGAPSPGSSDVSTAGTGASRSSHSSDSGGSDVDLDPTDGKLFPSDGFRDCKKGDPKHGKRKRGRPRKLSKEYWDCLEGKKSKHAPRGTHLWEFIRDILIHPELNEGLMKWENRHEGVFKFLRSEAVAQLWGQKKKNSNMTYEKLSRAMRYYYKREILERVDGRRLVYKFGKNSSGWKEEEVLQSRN
How it was run: as §1

CRX = CRX (Homo sapiens, UniProt O43186 1-299); conditions: protein: recombinant; tags: N-terminal GST; dsDNA, one strand shown
How it was run: as §1

ETV1 = ETV1 (Homo sapiens, UniProt P50549 1-477); conditions: protein: recombinant; tags: N-terminal GST; dsDNA, one strand shown
How it was run: as §1

HSF1, sequence (Q00613 whole entry): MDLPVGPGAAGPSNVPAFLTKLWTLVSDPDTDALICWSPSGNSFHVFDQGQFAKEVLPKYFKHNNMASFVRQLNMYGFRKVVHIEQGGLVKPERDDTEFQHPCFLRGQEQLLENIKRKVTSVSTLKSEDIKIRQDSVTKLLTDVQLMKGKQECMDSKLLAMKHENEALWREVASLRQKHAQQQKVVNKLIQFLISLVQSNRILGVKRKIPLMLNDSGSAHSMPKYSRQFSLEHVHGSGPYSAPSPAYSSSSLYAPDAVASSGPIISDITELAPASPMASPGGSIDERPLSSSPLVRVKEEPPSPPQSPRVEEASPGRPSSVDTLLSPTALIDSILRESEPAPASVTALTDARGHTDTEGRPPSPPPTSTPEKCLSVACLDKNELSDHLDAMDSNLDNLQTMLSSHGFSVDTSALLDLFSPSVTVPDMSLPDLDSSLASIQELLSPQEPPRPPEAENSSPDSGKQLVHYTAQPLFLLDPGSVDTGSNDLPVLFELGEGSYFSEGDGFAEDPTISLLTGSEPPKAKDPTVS
CRX, sequence (O43186 whole entry): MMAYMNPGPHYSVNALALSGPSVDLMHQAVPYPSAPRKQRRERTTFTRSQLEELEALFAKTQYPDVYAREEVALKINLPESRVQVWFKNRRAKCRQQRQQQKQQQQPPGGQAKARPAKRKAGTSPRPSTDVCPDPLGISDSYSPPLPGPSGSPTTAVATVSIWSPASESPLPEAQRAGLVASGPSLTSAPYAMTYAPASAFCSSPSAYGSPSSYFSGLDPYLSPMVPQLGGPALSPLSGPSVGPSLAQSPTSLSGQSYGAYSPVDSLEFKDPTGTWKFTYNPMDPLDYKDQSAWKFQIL
SPIB, sequence (Q01892 whole entry): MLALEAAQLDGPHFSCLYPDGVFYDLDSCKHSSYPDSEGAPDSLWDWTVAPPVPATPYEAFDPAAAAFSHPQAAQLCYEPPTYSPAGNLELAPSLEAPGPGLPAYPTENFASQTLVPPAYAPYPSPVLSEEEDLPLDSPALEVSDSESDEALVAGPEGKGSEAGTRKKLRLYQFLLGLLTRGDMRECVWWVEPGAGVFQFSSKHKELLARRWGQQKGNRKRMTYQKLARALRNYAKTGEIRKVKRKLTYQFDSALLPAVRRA
ELF4, sequence (Q99607 whole entry): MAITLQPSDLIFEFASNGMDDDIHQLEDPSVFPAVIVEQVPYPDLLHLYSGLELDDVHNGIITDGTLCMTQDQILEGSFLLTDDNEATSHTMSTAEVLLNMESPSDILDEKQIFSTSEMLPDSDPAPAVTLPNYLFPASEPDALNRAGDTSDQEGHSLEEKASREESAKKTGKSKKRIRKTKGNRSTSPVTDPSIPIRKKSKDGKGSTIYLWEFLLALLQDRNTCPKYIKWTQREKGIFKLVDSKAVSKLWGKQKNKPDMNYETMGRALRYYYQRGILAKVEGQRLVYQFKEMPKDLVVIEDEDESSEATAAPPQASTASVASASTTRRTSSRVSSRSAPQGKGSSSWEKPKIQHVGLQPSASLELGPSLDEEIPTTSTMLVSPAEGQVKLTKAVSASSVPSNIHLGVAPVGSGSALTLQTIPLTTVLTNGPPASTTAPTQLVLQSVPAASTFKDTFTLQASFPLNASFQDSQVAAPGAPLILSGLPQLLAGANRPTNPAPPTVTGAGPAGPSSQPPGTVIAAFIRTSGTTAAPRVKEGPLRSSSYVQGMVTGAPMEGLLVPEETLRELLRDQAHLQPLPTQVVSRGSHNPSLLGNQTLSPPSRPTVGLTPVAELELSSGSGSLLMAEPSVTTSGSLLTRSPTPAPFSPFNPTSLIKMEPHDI
ELF1, sequence (P32519 whole entry): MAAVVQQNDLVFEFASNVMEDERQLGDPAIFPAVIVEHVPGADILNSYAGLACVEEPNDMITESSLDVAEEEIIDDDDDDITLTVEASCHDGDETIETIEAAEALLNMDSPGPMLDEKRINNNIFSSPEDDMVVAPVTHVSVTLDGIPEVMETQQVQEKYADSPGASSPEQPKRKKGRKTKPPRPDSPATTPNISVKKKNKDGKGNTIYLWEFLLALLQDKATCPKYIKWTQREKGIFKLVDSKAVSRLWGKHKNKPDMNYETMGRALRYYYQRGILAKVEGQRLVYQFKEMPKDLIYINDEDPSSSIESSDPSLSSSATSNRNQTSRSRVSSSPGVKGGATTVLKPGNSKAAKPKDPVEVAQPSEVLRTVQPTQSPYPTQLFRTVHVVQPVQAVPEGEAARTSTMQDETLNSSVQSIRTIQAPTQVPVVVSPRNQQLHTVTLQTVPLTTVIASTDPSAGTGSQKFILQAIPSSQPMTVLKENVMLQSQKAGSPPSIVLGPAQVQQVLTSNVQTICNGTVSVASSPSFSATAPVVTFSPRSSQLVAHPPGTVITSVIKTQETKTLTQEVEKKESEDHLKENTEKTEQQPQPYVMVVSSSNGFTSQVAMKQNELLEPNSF
ETV5, sequence (P41161 whole entry): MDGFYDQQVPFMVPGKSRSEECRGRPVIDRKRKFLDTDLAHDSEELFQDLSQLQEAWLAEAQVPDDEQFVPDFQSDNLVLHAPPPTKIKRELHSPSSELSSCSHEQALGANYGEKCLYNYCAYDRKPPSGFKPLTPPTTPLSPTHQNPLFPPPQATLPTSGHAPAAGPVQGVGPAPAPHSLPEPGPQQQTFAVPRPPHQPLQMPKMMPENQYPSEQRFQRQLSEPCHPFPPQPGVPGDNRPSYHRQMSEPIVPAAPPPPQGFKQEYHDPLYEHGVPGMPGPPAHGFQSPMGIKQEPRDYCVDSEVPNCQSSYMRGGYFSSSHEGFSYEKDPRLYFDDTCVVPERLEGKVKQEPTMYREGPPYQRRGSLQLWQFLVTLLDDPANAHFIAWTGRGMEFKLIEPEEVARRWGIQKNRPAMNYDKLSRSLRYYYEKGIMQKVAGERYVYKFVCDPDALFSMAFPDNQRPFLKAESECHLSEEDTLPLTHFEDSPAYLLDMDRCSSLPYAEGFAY
ETV1, sequence (P50549 whole entry): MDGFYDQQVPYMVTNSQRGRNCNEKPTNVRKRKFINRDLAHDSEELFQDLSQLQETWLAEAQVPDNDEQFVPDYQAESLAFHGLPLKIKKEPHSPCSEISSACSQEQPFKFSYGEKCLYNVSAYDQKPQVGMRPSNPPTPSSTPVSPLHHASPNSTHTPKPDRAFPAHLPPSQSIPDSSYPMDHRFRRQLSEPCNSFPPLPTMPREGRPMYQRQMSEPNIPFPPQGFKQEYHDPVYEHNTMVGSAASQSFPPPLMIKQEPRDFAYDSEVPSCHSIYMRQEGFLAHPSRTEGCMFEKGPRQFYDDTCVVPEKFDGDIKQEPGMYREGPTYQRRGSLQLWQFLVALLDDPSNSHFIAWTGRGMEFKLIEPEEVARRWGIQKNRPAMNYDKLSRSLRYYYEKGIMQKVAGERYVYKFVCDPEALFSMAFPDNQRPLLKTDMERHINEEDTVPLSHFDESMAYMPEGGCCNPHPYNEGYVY

TCCCGG
binding signal (FLI1): 2.29 fold enrichment (6-mer frequency, TF over GST control) | binding signal (ELK1): 2.07 fold enrichment (6-mer frequency, TF over GST control) | binding signal (GABPA): 2.14 fold enrichment (6-mer frequency, TF over GST control) | binding signal (ERG): 2.22 fold enrichment (6-mer frequency, TF over GST control) | binding signal (ELF1): 2.12 fold enrichment (6-mer frequency, TF over GST control) | binding signal (EHF): 2.19 fold enrichment (6-mer frequency, TF over GST control) | binding signal (SPI1): 2.01 fold enrichment (6-mer frequency, TF over GST control) | binding signal (SPIB): 2.43 fold enrichment (6-mer frequency, TF over GST control) | binding signal (ELK3): 1.96 fold enrichment (6-mer frequency, TF over GST control) | binding signal (FEV): 2.09 fold enrichment (6-mer frequency, TF over GST control) | binding signal (ETV5): 2.27 fold enrichment (6-mer frequency, TF over GST control) | binding signal (HSF1): 1.37 fold enrichment (6-mer frequency, TF over GST control) | binding signal (SPIC): 2.35 fold enrichment (6-mer frequency, TF over GST control) | binding signal (ELF4): 2 fold enrichment (6-mer frequency, TF over GST control) | binding signal (ELK4): 1.91 fold enrichment (6-mer frequency, TF over GST control) | binding signal (ETV2): 2 fold enrichment (6-mer frequency, TF over GST control) | binding signal (ELF3): 2.17 fold enrichment (6-mer frequency, TF over GST control) | binding signal (CRX): 1.41 fold enrichment (6-mer frequency, TF over GST control) | binding signal (ETV1): 2.21 fold enrichment (6-mer frequency, TF over GST control)
